Source: PubChem BioAssay AID1159580 (chemical genetic matrix, 2015)
The campaign covered roughly 5,500 compounds. About 2,000 (36%) were called active. Not shown: some 18% with an inconclusive outcome. Rule as the data show it: active = normalized growth mostly below about 0.91 (no sharp cut-off); inconclusive = no clear call, values can overlap the other calls; inactive = mostly above about 0.92. The list shows a part of the results.

Assay: chemical genetic growth profiling, strain panel (AID 1159580);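 also: tested at 20 µM; growth read once vehicle control cultures reached saturation at 30 °C; 1 = growth at the plate median or of vehicle wells; lower values mean less growth of the strain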
Details: growth OD

Measured: normalized growth

OC1=Cc2c(O)cc(O)cc2OC1(O)c1ccc(O)c(O)c1 (stereo not drawn)
inactive: S. cerevisiae deletion strains, locus YBR021W, strain FUR4, hits give low values 1.06 | S. cerevisiae deletion strains, locus YBR229C, strain ROT2, hits give low values 1 | S. cerevisiae deletion strains, locus YCL029C, strain bik1, hits give low values 0.997 | S. cerevisiae deletion strains, locus YDL035C, strain GPR1, hits give low values 1.02 | S. cerevisiae deletion strains, locus YDL074C, strain BRE1, hits give low values 0.962 | S. cerevisiae deletion strains, locus YDL101C, strain DUN1, hits give low values 0.99 | S. cerevisiae deletion strains, locus YDL134C, strain PPH21, hits give low values 0.975 | S. cerevisiae deletion strains, locus YDL185W, strain tfp1, hits give low values 0.96 | S. cerevisiae deletion strains, locus YDL192W, strain arf1, hits give low values 1 | S. cerevisiae deletion strains, locus YDR101C, strain arx1, hits give low values 1.03 | S. cerevisiae deletion strains, locus YDR162C, strain NBP2, hits give low values 0.956 | S. cerevisiae deletion strains, locus YDR318W, strain mcm21, hits give low values 1 | S. cerevisiae deletion strains, locus YDR388W, hits give low values 0.994 | S. cerevisiae deletion strains, locus YDR502C, strain sam2, hits give low values 1.01 | S. cerevisiae deletion strains, locus YER110C, hits give low values 0.993 | S. cerevisiae deletion strains, locus YER155C, strain BEM2, hits give low values 1.02 | S. cerevisiae deletion strains, locus YER167W, strain BCK2, hits give low values 1.01 | S. cerevisiae deletion strains, locus YGL078C, strain dbp3, hits give low values 0.972 | S. cerevisiae deletion strains, locus YGL086W, strain mad1, hits give low values 0.997 | S. cerevisiae deletion strains, locus YGL248W, strain PDE1, hits give low values 0.979 | S. cerevisiae deletion strains, locus YGR078C, strain PAC10, hits give low values 0.962 | S. cerevisiae deletion strains, locus YGR135W, strain pre9, hits give low values 0.972 | S. cerevisiae deletion strains, locus YGR252W, strain gcn5, hits give low values 1.1 | S. cerevisiae deletion strains, locus YHR030C, strain SLT2, hits give low values 0.984 | S. cerevisiae deletion strains, locus YHR079C, strain IRE1 (second series), hits give low values 0.995 | S. cerevisiae deletion strains, locus YHR094C, strain hxt1, hits give low values 0.995 | S. cerevisiae deletion strains, locus YHR129C, strain ARP1, hits give low values 0.985 | S. cerevisiae deletion strains, locus YHR200W, strain rpn10, hits give low values 0.997 | S. cerevisiae deletion strains, locus YIL066C, strain RNR3, hits give low values 0.991 | S. cerevisiae deletion strains, locus YIL073C, strain SPO22, hits give low values 0.972 | S. cerevisiae deletion strains, locus YIL125W, strain kgd1, hits give low values 0.989 | S. cerevisiae deletion strains, locus YIR030C, strain dcg1, hits give low values 0.989 | S. cerevisiae deletion strains, locus YJL095W, strain BCK1, hits give low values 0.965 | S. cerevisiae deletion strains, locus YJL134W, strain LCB3, hits give low values 0.997 | S. cerevisiae deletion strains, locus YJL168C, strain set2, hits give low values 0.991 | S. cerevisiae deletion strains, locus YJL187C, strain SWE1 (second series), hits give low values 0.966 | S. cerevisiae deletion strains, locus YKL009W, strain mrt4, hits give low values 0.997 | S. cerevisiae deletion strains, locus YKL068W, hits give low values 0.981 | S. cerevisiae deletion strains, locus YKL085W, strain MDH1 (second series), hits give low values 0.986 | S. cerevisiae deletion strains, locus YKL085W, strain MDH1, hits give low values 0.986 | S. cerevisiae deletion strains, locus YKL190W, strain CNB1, hits give low values 0.992 | S. cerevisiae deletion strains, locus YKR001C, strain vps1, hits give low values 1 | S. cerevisiae deletion strains, locus YLR039C, strain RIC1, hits give low values 1 | S. cerevisiae deletion strains, locus YLR058C, strain SHM2, hits give low values 0.984 | S. cerevisiae deletion strains, locus YLR102C, strain apc9, hits give low values 0.993 | S. cerevisiae deletion strains, locus YLR268W, strain sec22, hits give low values 1.02 | S. cerevisiae deletion strains, locus YLR342W, strain FKS1 (second series), hits give low values 0.935 | S. cerevisiae deletion strains, locus YLR371W, strain rom2, hits give low values 0.975 | S. cerevisiae deletion strains, locus YLR418C, strain cdc73, hits give low values 1.02 | S. cerevisiae deletion strains, locus YML016C, strain PPZ1, hits give low values 0.972 | S. cerevisiae deletion strains, locus YML032C, strain rad52, hits give low values 1.02 | S. cerevisiae deletion strains, locus YML124C, strain tub3, hits give low values 1 | S. cerevisiae deletion strains, locus YMR078C, strain ctf18, hits give low values 0.99 | S. cerevisiae deletion strains, locus YMR223W, strain ubp8, hits give low values 0.987 | S. cerevisiae deletion strains, locus YMR307W, strain GAS1, hits give low values 0.971 | S. cerevisiae deletion strains, locus YNL067W, strain RPL9B, hits give low values 0.967 | S. cerevisiae deletion strains, locus YNL153C, strain GIM3, hits give low values 0.964 | S. cerevisiae deletion strains, locus YNL233W, strain BNI4, hits give low values 0.998 | S. cerevisiae deletion strains, locus YNL250W, strain rad50, hits give low values 0.97 | S. cerevisiae deletion strains, locus YNL271C, strain bni1, hits give low values 0.978 | S. cerevisiae deletion strains, locus YNL298W, strain CLA4, hits give low values 0.986 | S. cerevisiae deletion strains, locus YNL307C, strain MCK1, hits give low values 0.999 | S. cerevisiae deletion strains, locus YNR052C, strain pop2, hits give low values 0.981 | S. cerevisiae deletion strains, locus YOL006C, strain TOP1, hits give low values 0.945 | S. cerevisiae deletion strains, locus YOL012C, strain htz1 0.48 | S. cerevisiae deletion strains, locus YOL147C, strain pex11, hits give low values 1.01 | S. cerevisiae deletion strains, locus YOR061W, strain CKA2, hits give low values 0.987 | S. cerevisiae deletion strains, locus YOR069W, strain VPS5, hits give low values 0.988 | S. cerevisiae deletion strains, locus YOR136W, strain idh2, hits give low values 1 | S. cerevisiae deletion strains, locus YOR144C, strain elg1, hits give low values 0.996 | S. cerevisiae deletion strains, locus YOR184W, strain ser1, hits give low values 1.05 | S. cerevisiae deletion strains, locus YOR316C, strain cot1, hits give low values 0.984 | S. cerevisiae deletion strains, locus YPR119W, strain clb2, hits give low values 0.995 | S. cerevisiae deletion strains, locus YPR141C, strain kar3, hits give low values 0.974 | S. cerevisiae deletion strains, locus YPR163C, strain tif3, hits give low values 0.999 | S. cerevisiae deletion strains, locus YPR167C, strain met16, hits give low values 0.999 | S. cerevisiae deletion strains, strain wtn01, hits give low values 1.01 | S. cerevisiae strains, strain wild type, hits give low values 0.998
